The list is not random: actives were taken first. Their share in the collection is about 2.4%.
D2 ag-1: HTS Assay for Allosteric Agonists of the Human D2 Dopamine Receptor: Primary Screen for Agonists. HEK293 T-REx D2 cells, calcium flux agonist mode. 0.53% of 340,000 active. activation, % at 2 µM. AID 485358, 2010;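 active = activation over 3 SD above normal in the single-dose calcium agonist read, cut at about 30% in these data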; note: 0% is about no effect
Target sequence (P14416 whole entry, looked up): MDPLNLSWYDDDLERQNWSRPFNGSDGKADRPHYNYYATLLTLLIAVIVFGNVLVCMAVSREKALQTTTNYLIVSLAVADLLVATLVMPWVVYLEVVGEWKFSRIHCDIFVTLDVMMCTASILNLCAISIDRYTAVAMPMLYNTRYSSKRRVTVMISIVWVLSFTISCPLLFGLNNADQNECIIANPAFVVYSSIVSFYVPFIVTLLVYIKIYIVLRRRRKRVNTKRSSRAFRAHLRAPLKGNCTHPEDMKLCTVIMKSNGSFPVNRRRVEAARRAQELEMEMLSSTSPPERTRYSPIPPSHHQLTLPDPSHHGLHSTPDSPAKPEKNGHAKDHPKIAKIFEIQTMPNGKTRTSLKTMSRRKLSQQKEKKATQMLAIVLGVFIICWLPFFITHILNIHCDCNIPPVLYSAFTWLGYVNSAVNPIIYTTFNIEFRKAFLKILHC
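Tetracycline-induced HEK293 Trex cells with D2 receptor force-coupled to calcium signaling, plated overnight at 30 C and loaded with no-wash calcium dye. Calcium flux read kinetically for 180 s after compound addition; responses flag agonists.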
D2 antagonist: HTS Assay for Allosteric Antagonists of the Human D2 Dopamine Receptor: Primary Screen for Antagonists; D(2) dopamine receptor (Homo sapiens), P14416; HEK293 TREx D2 cells, calcium flux, dopamine EC80; inhibition, % at 10 µM; 2% of 340,000 active; in the data active = inhibition above about 30%; inactive = below that, where a call was filed; note: 0% is about no effect
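Antagonism is scored as inhibition of an EC80 dopamine-evoked calcium signal in a force-coupled, tetracycline-inducible HEK293 T-REx D2 line, with compound present 180 s before agonist.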
D2 PAM-1: HTS Assay for Positive Allosteric Modulators of the Human D2 Dopamine Receptor: Primary Screen for Potentiators; D(2) dopamine receptor (Homo sapiens), P14416; 0.34% of 340,000 active; AID 485347, 2010; HEK293 T-REx D2, calcium flux, EC20 dopamine potentiation; potentiation, % at 10 µM;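 active = potentiation over 3 SD above the plate norm, cut at about 30% in these data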; note: 0% is about no effect
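Calcium flux readout, no-wash dye, 1 read/s. Inducible HEK293 Trex D2 line, overnight 30 C. Compound alone 180 s (agonist flags), then EC20 dopamine, another 180 s to score potentiation.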
D2 PAM-2: Beta-Arrestin HTS for Positive Allosteric Modulators of the Human D2 Dopamine Receptor: Potentiators. D(2) dopamine receptor (Homo sapiens), P14416. DiscoveRx D2 beta-arrestin cells, luminescence, 90 min; 100% = 57 uM dopamine signal. potentiation, % (test concentration not listed). 0.23% of 360,000 active. AID 624464, 2012; in the data active = potentiation above about 50%; inconclusive = mostly about 30% to 49%
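D2 cells co-treated with compound plus 50 nM dopamine (EC20) for 90 min at 37 deg C to detect potentiation. Beta-arrestin recruitment was read as enzyme-fragment luminescence after 1 h at ambient temperature. Full response was set by 57 uM dopamine.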
D2 ag-2: Beta-Arrestin HTS for Positive Allosteric Modulators of the Human D2 Dopamine Receptor: Agonists; D(2) dopamine receptor (Homo sapiens), P14416; DiscoveRx PathHunter D2 beta-arrestin, luminescence, 90 min; 100% = 57 uM dopamine signal; activation, % (concentration not given with the values); 0.084% of 360,000 active; AID 624465, 2012; in the data active = activation above about 40%; inconclusive = between about 15% and that limit
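DiscoveRx PathHunter D2 beta-arrestin cells (2,100/well) attached overnight, then compound-stimulated 90 min at 37 C in HBSS/10 mM HEPES/0.1% Tween-20 buffer; beta-galactosidase complementation read by luminescence after 1 h at ambient temperature. Dopamine 57 uM final (EC100) as control.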
Starred values were filed as active, the others as inactive; ! = not confirmed by another sample.

`C=C(C)Cn1c(SCC(=O)Nc2ccccc2C)nc2sc3c(c2c1=O)CCCC3` gave D2 ag-1 -2.
For O=C(NC1CCCCC1)c1cccc2c1C(=O)c1ccc(N3CCCC3)cc1S2(=O)=O the results were D2 PAM-2 -8 and D2 ag-2 -2.
For CC1CC(C)CN(C(=O)C(NS(=O)(=O)c2ccc3c(c2)oc(=O)n3C)C(C)C)C1 (centres undefined) the results were D2 ag-1 1, D2 antagonist -13, D2 PAM-1 3, D2 PAM-2 -7 and D2 ag-2 -3.
`CCOc1ccccc1-c1nc(CN2CCCN(C(=O)c3ccco3)CC2)c(C)o1` gave D2 ag-1 -1, D2 antagonist 33*, D2 PAM-1 -24, D2 PAM-2 -51 and D2 ag-2 -6.
For CCOC(=O)C(CC)N1CCN(Cc2ccc(F)cc2)C(=O)C1=O (centres undefined) the results were D2 ag-1 -1 and D2 PAM-1 -6.
Screening c1ccc(-c2cn(-c3ccccc3)c3[n+]2CCS3)cc1 returned D2 ag-1 -1, D2 antagonist 4, D2 PAM-1 8, D2 PAM-2 -9 and D2 ag-2 -2.
Oc1cc(-c2ccccc2)c2ccccc2c1 was read as D2 ag-1 1, D2 antagonist -6, D2 PAM-1 -5, D2 PAM-2 30 and D2 ag-2 45*.
For Cc1cccc(NC(=O)C2CCCN(C(=O)Nc3ccc(F)cc3)C2)c1 (centres undefined) the results were D2 ag-1 -2, D2 antagonist 31*, D2 PAM-1 1, D2 PAM-2 -20 and D2 ag-2 -4.
O=C(CNc1ccccc1)N/N=C/c1ccc2c(c1)OCO2 was read as D2 ag-1 0, D2 antagonist 37*, D2 PAM-1 -8, D2 PAM-2 -10 and D2 ag-2 0.
`COc1cc(NC(=O)CCn2c(=O)oc3ccccc32)cc(OC)c1OC` gave D2 ag-1 1, D2 antagonist -22, D2 PAM-1 34*!, D2 PAM-2 -4 and D2 ag-2 4.
Screening Cc1c(C(=O)OC(C)C)sc(NC(=O)C2c3ccccc3Oc3ccccc32)c1C(=O)OC(C)C returned D2 ag-1 1 and D2 PAM-1 -5.
Cc1ccc(CSc2nc(=O)c3c(C)cc(C)nc3n2C2CC2)cc1 was read as D2 ag-1 -5 and D2 PAM-1 0.
C=CCNc1nc(N2CCOCC2)nc(N2CCOCC2)n1 was read as D2 ag-1 -1, D2 antagonist 31*, D2 PAM-1 -14, D2 PAM-2 1 and D2 ag-2 0.
Screening CCN(CC(=O)Nc1ccc(NC(C)=O)cc1)C(=O)/C=C/c1ccco1 returned D2 ag-1 1, D2 antagonist -2, D2 PAM-1 1, D2 PAM-2 5 and D2 ag-2 -1.
`COc1ccccc1N1CCN(Cc2ccco2)CC1` gave D2 ag-1 4, D2 antagonist -11, D2 PAM-1 -16, D2 PAM-2 -6 and D2 ag-2 1.
`Cc1c(N2C(=O)c3ccc4c5c(ccc(c35)C2=O)CC4)c(=O)n(-c2ccccc2)n1C` gave D2 ag-1 0, D2 antagonist -6, D2 PAM-1 4, D2 PAM-2 61* and D2 ag-2 6.
`CCOC(=O)c1cc(C)n(CC2CCC(C(=O)Nc3ccc(C(C)=O)cc3)CC2)c1C` (centres undefined) gave D2 ag-1 0 and D2 PAM-1 4.
Cc1ccc(CN2CCN(Cc3cccc4c3OCO4)CC2CCO)cc1 (centres undefined) was read as D2 ag-1 0, D2 antagonist 88*, D2 PAM-1 -19, D2 PAM-2 -13 and D2 ag-2 -1.
N#CC1=C(N)C2=C(N3CCCCC3)CCCC2C1(C#N)C#N (centres undefined) was read as D2 ag-1 1, D2 antagonist -15, D2 PAM-1 17, D2 PAM-2 4 and D2 ag-2 3.
O=C(NCc1n[nH]c(=S)n1-c1cccc(Cl)c1)c1ccc(S(=O)(=O)N2CCCCC2)cc1 was read as D2 ag-1 -2, D2 antagonist -12, D2 PAM-1 33*, D2 PAM-2 -16 and D2 ag-2 -9.
Screening O=C1c2cccc3c(O)ccc(c23)C(=O)N1Cc1ccccc1 returned D2 ag-1 101*, D2 antagonist 34*, D2 PAM-1 -19, D2 PAM-2 17 and D2 ag-2 8.
Screening CCc1ccccc1Nc1ncnc2c1cnn2-c1ccc(Cl)cc1 returned D2 ag-1 0 and D2 PAM-1 -14.
O=C1C(Nc2ccccc2)=C(N2CCCCC2)C(=O)c2ccccc21 was read as D2 ag-1 0, D2 antagonist -18, D2 PAM-1 3, D2 PAM-2 19 and D2 ag-2 7.
For Cc1cc(N2CCN(c3cccc(C)c3C)CC2)n2nc(C)c(-c3ccc(Cl)cc3)c2n1 the results were D2 PAM-1 -4.
Cc1ccc(C(=O)c2cn(Cc3ccccc3)c3nc(C)ccc3c2=O)cc1 was read as D2 ag-1 0 and D2 PAM-1 4.
For CCCc1nnc(NC(=O)COc2ccc3c(c2)OCO3)s1 the results were D2 ag-1 -2, D2 antagonist -1, D2 PAM-1 -13, D2 PAM-2 4 and D2 ag-2 0.
`CCSC1=NSC2=NC(=O)/C(=C\c3coc4ccccc4c3=O)C(=N)N12` gave D2 ag-1 100*, D2 antagonist 12, D2 PAM-1 -7, D2 PAM-2 inconclusive and D2 ag-2 -1.
COc1ccccc1C(=O)Nc1ccc2nc(N3CCC(C)CC3)cc(C)c2c1 was read as D2 ag-1 1 and D2 PAM-1 -4.
For O=C(NCc1cccnc1)c1ccc(-c2cc(Cl)ccc2Cl)o1 the results were D2 ag-1 -1, D2 antagonist 50*, D2 PAM-1 -20, D2 PAM-2 -6 and D2 ag-2 -6.
For CCOC(=O)c1c(C)oc2c1c(C(c1ccccc1)N1CCOCC1)c(O)c1ccccc12 (centres undefined) the results were D2 ag-1 -2, D2 antagonist 57*, D2 PAM-1 -3, D2 PAM-2 inconclusive and D2 ag-2 -2.

Assay outcomes from PubChem BioAssay.
